The test system of test [1] is PRMT1 (protein arginine N-methyltransferase 1). The test is described as follows: PRMT1 binders on small-molecule microarrays, primary screen, biochemical, small-molecule microarray, 635 nm fluorescence (AID 1088).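 Note: binding of Prmt1 protein to compounds spotted on small-molecule microarray slides.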 The settings on record: small-molecule microarray binding, higher = more signal.
A short description of test [2]: yeast growth modulation, basal conditions, primary screen, YJM789 clinical isolate, OD600, 24 h (AID 1089).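 Note: growth of clinical yeast isolate S. cerevisiae YJM 789 seeded 1000 cells per well; test concentration not given here.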 The following applies: S. cerevisiae YJM789 growth, higher = more signal, called active from +8 up or from −8 down.
Test [3] is described as follows: fission yeast growth modulation, primary screen, strain 972, OD600, 24 h, no modulator (AID 1090).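 Note: basal condition with compound alone and no growth modifier present; test concentration not given here.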 The following applies: S. pombe 972 growth, higher = more signal, called active from +8 up or from −8 down.
Test [4] in a line: S. cerevisiae growth modulation with rapamycin, primary screen, strain BY4716, OD600, 96 h (AID 1091). Note: test concentration not given here. The following applies: higher = more signal, called active from +8 up or from −8 down.
The target of test [5] is Torsin-1A-interacting protein 2 (Homo sapiens) (UniProt Q8NFQ8). Kind of test: LULL1 binders on small-molecule microarray, primary screen, cell lysate, human LULL1 lysate, 635/667 nm fluorescence (AID 1092).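 Note: probe is lysate of COS7 cells overexpressing human LULL1; score merges per-feature 667 nm fluorescence with signal-to-noise.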 The settings on record: hLULL1 lysate binding, 635 nm fluorescence, higher = more signal.
Test [6] is described as follows: E. coli growth modulation, two-sided OD650, primary screen, E. coli filamentation project, strain DRC41, 24 h (AID 1093).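 Note: MC1000 strain lacking acrAB efflux and sulA so SOS filamentation is blocked; test concentration not given here.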 The settings on record: OD650, 24 h, higher = more signal, called active from +8 up or from −8 down.
A short description of test [7]: small-molecule microarray binders of probe aLefty2, primary screen, biochemical, biotinylated probe, 635/667 nm fluorescence (AID 1094).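 Note: score merges spot fluorescence near 667 nm with spot signal-to-noise ratio.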 The following applies: higher = more signal.
Test [8] relates to Noggin (protein binding on small-molecule microarray). Kind of test: Noggin binders on small-molecule microarray, primary screen, biochemical, 635/667 nm fluorescence (AID 1095).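 Note: score merges 667 nm feature fluorescence with signal to noise over triplicate slides.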 The settings on record: 635 nm fluorescence, higher = more signal.
The target in test [9] is Neurogenic locus notch homolog protein 3 (Homo sapiens) (UniProt Q9UM47). The test is described as follows: NOTCH3 binders on small-molecule microarray, primary screen, biochemical, 635/667 nm fluorescence (AID 1096). The following applies: NOTCH3 binding, 635 nm fluorescence, higher = more signal.
Test [10] in a line: small-molecule microarray binders of probe aEGFR, primary screen, biochemical, biotinylated probe, 635/667 nm fluorescence (AID 1097).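 Note: probe is a biotinylated anti-EGFR antibody binding compounds printed on slides; score combines fluorescence near 667 nm and signal to noise of each spot.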 The settings on record: higher = more signal.
Test [11] relates to Plasmodium falciparum Sir2 (PF13_0152, Sir2A). The test is described as follows: pfSir2 binders on small-molecule microarrays, primary screen, biochemical, small-molecule microarray, 635 nm fluorescence (AID 1098).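 Note: score merges spot fluorescence intensity with its signal-to-noise ratio.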 The settings on record: small-molecule microarray binding, fluorescence 635 nm; higher = more signal.
The nature of test [12]: small-molecule microarray binders of probe aDKK1, primary screen, biochemical, biotinylated probe, 635/667 nm fluorescence (AID 1099).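 Note: score merges 667nm spot fluorescence with signal to noise across triplicate slides; reference of the scale not given here.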 The following applies: higher = more signal.
Test [13] is described as follows: small-molecule microarray binders of probe aCHRDL2, primary screen, biochemical, biotinylated probe, 635/667 nm fluorescence (AID 1100). The following applies: higher = more signal.
Test [14] can be described thus: splicing luciferase reporter signal modulators, primary screen, spliceosome inhibition project, cell-based, HEK293, splice +/- reporter (AID 1101).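 Note: HEK293 cells carrying a splicing-competent luciferase reporter gene; test concentration not given here.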 The settings on record: luminescence, 24 h, higher = more signal, called active from +8 up or from −8 down.
Test [15] concerns the target Fibroblast growth factor 10 (Homo sapiens) (UniProt O15520). Kind of test: FGF10 binders on small-molecule microarrays, primary screen, biochemical, small-molecule microarray, 635 nm fluorescence (AID 1102). The settings on record: FGF10 binding, fluorescence 635 nm, higher = more signal.
For test [16], the system named is glycogen synthase kinase-3 (GSK3A per assay name; protocol says GSK3B). The test is described as follows: GSK3 binders on small-molecule microarrays, primary screen, biochemical, small-molecule microarray, 635 nm fluorescence, GSK3A (AID 1103). Note: the record names both GSK3A and GSK3B. The following applies: small-molecule microarray binding, fluorescence 635 nm; higher = more signal.
Test [17] concerns the target Epidermal growth factor receptor (Homo sapiens) (UniProt P00533). Kind of test: EGFR binders on small-molecule microarrays, primary screen, biochemical, small-molecule microarray, 635 nm fluorescence (AID 1104).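 Note: score merges 667 nm emission intensity with spot signal to noise over triplicate slides.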 The settings on record: EGFR binding, higher = more signal.
For test [18], the target named is Follistatin-related protein 3 (Homo sapiens) (UniProt O95633). The test is described as follows: FSTL3 binders on small-molecule microarrays, primary screen, biochemical, small-molecule microarray, 635 nm fluorescence (AID 1105).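 Note: score merges emission near 667 nm and signal to noise per printed spot across three slides.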 The following applies: FSTL3 binding, higher = more signal.
Test [19] has as its target Dickkopf-related protein 1 (Homo sapiens) (UniProt O94907). The test is described as follows: DKK1 binders on small-molecule microarrays, primary screen, biochemical, small-molecule microarray, 635 nm fluorescence scan (AID 1106).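 Note: score merges emission near 667 nm with signal to noise over three replicate slides.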 The settings on record: DKK1 binding, higher = more signal.
The subject of test [20] is Inhibin beta A chain (activin A). The test is described as follows: INHBA (activin A) binders on microarrays, primary screen, biochemical, small-molecule microarray, 635 nm fluorescence scan (AID 1107).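 Note: mouse activin A protein probed at 4.33 µg/mL on printed slides; score merges bound-protein fluorescence near 667 nm with spot signal-to-noise.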 The following applies: small-molecule microarray binding, higher = more signal.

Active and inactive are the calls of the source.

Chain of Fibroblast growth factor 10 (Homo sapiens) (O15520 whole entry, looked up): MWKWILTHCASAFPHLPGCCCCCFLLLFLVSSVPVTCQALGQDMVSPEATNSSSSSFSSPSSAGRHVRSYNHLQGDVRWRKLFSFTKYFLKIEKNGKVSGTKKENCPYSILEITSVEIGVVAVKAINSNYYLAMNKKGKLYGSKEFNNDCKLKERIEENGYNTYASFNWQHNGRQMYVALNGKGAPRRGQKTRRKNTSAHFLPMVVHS
Chain of Follistatin-related protein 3 (Homo sapiens) (O95633 whole entry, looked up): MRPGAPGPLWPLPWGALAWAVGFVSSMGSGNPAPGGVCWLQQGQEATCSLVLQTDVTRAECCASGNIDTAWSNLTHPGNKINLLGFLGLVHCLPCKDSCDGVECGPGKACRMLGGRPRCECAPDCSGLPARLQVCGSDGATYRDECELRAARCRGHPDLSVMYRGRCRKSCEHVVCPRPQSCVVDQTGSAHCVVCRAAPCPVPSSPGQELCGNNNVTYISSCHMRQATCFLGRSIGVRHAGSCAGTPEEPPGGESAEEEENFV
Chain of Epidermal growth factor receptor (Homo sapiens) (P00533 whole entry, looked up): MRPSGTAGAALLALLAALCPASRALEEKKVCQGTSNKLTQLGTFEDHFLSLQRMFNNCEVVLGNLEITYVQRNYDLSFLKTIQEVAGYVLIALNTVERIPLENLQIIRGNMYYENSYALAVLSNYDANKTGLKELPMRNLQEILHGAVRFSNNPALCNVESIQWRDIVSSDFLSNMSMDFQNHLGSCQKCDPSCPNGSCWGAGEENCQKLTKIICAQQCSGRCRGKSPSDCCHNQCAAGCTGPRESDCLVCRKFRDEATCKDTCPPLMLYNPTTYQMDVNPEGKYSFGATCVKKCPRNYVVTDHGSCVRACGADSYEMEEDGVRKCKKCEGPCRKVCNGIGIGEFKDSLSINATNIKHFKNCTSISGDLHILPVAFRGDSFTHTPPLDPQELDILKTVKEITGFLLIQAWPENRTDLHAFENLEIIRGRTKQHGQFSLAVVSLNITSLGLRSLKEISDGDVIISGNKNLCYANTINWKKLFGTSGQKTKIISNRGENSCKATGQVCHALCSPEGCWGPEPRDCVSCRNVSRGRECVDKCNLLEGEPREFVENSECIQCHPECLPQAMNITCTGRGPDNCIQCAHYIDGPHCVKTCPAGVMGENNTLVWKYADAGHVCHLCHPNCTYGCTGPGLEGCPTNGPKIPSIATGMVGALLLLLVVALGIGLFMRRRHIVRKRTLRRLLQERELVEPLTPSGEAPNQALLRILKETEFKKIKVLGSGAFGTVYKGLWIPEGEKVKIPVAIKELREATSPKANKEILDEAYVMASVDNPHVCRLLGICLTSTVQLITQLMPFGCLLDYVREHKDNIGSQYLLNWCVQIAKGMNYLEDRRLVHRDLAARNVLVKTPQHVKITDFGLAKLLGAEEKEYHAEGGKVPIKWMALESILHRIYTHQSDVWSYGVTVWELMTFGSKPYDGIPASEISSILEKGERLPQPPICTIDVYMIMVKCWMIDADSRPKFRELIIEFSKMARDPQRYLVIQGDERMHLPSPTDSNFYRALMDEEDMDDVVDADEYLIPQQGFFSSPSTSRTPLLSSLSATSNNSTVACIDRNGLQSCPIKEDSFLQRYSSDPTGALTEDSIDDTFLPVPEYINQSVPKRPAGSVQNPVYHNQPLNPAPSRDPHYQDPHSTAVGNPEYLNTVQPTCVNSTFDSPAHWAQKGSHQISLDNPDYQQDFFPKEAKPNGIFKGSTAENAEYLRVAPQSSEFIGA
Chain of Dickkopf-related protein 1 (Homo sapiens) (O94907 whole entry, looked up): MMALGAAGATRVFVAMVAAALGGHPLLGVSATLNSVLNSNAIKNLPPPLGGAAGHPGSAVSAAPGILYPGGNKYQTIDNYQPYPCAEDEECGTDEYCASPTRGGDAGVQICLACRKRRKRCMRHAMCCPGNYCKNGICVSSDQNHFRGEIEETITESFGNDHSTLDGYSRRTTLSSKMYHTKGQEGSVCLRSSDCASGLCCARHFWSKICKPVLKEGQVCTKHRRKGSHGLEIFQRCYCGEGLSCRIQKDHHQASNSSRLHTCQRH
Chain of Neurogenic locus notch homolog protein 3 (Homo sapiens) (Q9UM47 whole entry, looked up): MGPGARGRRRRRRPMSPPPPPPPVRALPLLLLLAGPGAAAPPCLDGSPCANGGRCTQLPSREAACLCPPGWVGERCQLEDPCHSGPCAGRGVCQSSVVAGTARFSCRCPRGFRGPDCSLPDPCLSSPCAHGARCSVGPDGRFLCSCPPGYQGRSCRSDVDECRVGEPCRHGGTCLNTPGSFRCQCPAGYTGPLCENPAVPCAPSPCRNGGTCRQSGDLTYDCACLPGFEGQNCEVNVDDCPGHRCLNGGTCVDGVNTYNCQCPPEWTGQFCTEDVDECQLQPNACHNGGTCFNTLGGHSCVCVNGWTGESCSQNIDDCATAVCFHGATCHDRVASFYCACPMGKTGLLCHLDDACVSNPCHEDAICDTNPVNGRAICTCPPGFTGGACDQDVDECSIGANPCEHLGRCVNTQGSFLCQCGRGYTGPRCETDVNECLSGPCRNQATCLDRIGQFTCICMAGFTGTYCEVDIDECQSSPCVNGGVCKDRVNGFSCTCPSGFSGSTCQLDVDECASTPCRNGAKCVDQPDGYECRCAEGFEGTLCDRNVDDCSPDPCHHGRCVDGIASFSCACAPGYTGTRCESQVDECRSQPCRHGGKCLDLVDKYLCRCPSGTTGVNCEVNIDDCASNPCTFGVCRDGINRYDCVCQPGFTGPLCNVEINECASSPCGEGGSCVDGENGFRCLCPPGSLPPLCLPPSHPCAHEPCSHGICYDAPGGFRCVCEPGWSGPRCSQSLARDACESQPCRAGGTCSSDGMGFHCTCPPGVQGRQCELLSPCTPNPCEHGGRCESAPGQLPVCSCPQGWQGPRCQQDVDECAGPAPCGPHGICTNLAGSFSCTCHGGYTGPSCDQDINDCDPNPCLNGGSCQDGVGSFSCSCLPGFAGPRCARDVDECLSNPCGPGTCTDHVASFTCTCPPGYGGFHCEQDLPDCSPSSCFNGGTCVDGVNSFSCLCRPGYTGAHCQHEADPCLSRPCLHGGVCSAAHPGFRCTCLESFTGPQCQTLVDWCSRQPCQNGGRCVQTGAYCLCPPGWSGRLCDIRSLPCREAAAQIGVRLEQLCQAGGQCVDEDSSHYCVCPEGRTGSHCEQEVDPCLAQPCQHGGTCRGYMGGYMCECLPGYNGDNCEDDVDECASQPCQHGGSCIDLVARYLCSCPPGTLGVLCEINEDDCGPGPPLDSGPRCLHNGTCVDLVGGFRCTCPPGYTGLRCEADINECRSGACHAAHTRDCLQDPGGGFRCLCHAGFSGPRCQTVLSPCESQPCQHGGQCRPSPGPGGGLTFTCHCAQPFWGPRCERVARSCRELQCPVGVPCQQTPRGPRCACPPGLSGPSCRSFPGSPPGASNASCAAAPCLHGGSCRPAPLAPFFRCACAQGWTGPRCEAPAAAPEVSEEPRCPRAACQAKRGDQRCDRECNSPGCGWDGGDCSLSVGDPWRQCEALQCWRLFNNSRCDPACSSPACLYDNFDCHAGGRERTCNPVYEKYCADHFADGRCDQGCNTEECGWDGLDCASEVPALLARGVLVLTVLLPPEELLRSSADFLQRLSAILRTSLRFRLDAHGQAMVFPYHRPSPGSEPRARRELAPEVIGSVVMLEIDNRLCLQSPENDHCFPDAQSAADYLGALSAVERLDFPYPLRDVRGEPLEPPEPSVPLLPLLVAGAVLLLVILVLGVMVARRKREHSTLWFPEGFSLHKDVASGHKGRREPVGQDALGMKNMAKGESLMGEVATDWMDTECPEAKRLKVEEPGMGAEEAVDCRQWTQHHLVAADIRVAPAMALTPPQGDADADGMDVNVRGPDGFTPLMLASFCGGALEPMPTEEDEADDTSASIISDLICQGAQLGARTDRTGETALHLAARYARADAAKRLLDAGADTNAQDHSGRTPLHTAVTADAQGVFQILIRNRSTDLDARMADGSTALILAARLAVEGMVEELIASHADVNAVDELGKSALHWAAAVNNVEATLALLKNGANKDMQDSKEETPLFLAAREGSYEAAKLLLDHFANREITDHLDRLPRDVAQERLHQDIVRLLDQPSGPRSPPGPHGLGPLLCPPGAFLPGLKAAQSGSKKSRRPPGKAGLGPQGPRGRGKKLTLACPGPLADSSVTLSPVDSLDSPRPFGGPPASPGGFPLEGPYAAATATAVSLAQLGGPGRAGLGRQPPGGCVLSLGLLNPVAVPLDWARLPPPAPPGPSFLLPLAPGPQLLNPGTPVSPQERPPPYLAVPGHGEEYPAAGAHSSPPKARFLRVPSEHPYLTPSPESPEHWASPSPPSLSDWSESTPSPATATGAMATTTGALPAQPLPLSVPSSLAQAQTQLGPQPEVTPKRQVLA
Chain of Torsin-1A-interacting protein 2 (Homo sapiens) (Q8NFQ8 whole entry, looked up): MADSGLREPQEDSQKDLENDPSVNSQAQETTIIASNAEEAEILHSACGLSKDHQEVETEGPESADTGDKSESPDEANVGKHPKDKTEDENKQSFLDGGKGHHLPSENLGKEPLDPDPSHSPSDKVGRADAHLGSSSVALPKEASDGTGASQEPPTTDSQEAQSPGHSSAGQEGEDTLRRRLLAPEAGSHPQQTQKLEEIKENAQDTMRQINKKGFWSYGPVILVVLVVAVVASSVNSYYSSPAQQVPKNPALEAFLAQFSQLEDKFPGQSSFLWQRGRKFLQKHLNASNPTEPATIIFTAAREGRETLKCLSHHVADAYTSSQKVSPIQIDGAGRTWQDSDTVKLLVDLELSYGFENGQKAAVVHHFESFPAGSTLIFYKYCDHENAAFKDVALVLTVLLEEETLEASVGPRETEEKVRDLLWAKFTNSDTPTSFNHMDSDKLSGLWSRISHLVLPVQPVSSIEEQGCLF

Take `O=C1OC[C@@H](c2ccccc2)N2CC(/C=C/c3ccccc3)=CC12` (stereo not given in full): the composite z-score in test [1] is -1.07; in test [5] it was -0.79; in test [7], -0.158; in test [8], -1.37; in test [9] it was -0.0841; in test [10] it was -0.425. The composite z-score is -0.0726 in test [11]; -0.144 in [12]; 0.537 in [13]; -0.529 in test [15]; -0.511 in test [16]; -2.06 in test [17]. In addition, the values for the composite z-score in [18], in test [19] and in test [20] were -1.16, -1.15 and 0.0575, respectively. In addition, the z-score in test [2] is 0.0482 (inactive); in test [3], -1.27 (inactive); in [4], 0.321 (inactive); in test [6], 0.701 (inactive); in [14], -0.521 (inactive).
On to `COCCCNC(=O)[C@]1(Cc2ccccc2N=[N+]=[N-])N=C(c2ccc(OCCCO)cc2)O[C@@H]1c1ccccc1N=[N+]=[N-]`, for which the composite z-score came to 1.26 in [1]; 2.72 in [5]; 0.23 in test [7]; 0.115 in test [8]; 0.836 in test [9]; 0.0656 in [10]. For the same molecule, the composite z-score is 0.707 in test [11]; 0.609 in [12]; 0.942 in test [13]; 0.955 in test [15]; 0.353 in [16]; -0.287 in test [17]. Moreover, the results for the composite z-score in [18], in [19] and in test [20] were 0.219, -0.589 and 0.738, respectively. For the same molecule, the z-score in test [2] is -0.922 (inactive); in [3], -0.808 (inactive); in test [4], 1.75 (inactive); in [6] it was 0.561 (inactive); in [14], 1.93 (inactive).
As for `C[C@H]1C2=C3C(CC[C@H]4C(OCc5ccc(F)cc5C(F)(F)F)OC[C@](C)([C@@H]34)N(C(=O)OC(C)(C)C)C2)C(CO)C1CO` (stereo not given in full), the composite z-score is 0.889 in [1]; 3.04 in [5]; 0.606 in [7]; -0.904 in [8]; 1.05 in test [9]; 0.0149 in test [10]. The composite z-score in test [11] is 0.0402; in test [12] it was -0.0997; in test [13], 0.984; in test [15] it was -0.0455; in test [16], 0.875; in test [17], -0.249. Besides, the composite z-score is 0.885 in test [18], -0.461 in [19] and 1.09 in test [20]. Moreover, the z-score in test [2] is 0.24 (inactive); in test [3], -3.71 (inactive); in test [4], 0.0345 (inactive); in test [6], -1.5 (inactive); in test [14] it was 0.509 (inactive).
Regarding `CC(C)N1CC=CC23O[C@@H]4C=CCOC(=O)[C@@H]4[C@H]2C(=O)N(C(C)CO)[C@@H]3C1=O` (stereo not given in full), the composite z-score in test [1] was -1; in [5], -0.163; in [7] it was 0.119; in [8], -1.03; in [9], -0.66; in test [10], -0.199. Besides, the composite z-score in test [11] is 0.776; in test [12] it was -0.162; in test [13] it was 0.559; in test [15], -0.724; in [16] it was -1.99; in test [17], -1.29. Moreover, the composite z-score was -0.93 in [18], -1.21 in test [19] and -0.116 in [20]. For the same molecule, the z-score was -0.741 (inactive) in test [2]; -0.06 (inactive) in test [3]; -0.0277 (inactive) in [4]; -0.0334 (inactive) in test [6]; 0.408 (inactive) in [14].
As for `COc1cc2c(cc1OC)CN(C(=O)[C@@H]1[C@H]3C(=O)O[C@H](c4ccccc4)[C@H](c4ccccc4)N3[C@H](c3ccccc3OCCO)[C@@]13C(=O)Nc1ccc(C#CC4(O)CCCCCC4)cc13)CC2`, the composite z-score in [1] is 1.54; in [5], 2.09; in test [7], 0; in [8], 0.56; in [9] it was 0.896; in test [10] it was -0.0357. The composite z-score in test [11] stood at 1.1; in [12], 0.159; in test [13], 0.0184; in test [15], 0.366; in test [16], 1.13; in test [17], 0.368. For the same molecule, the composite z-score stood at 0.511 in test [18], 0.383 in test [19] and 0.275 in test [20]. The z-score is 2.74 (inactive) in [2]; 0.563 (inactive) in test [3]; 5.14 (inactive) in test [4]; 2.26 (inactive) in [6]; 0.582 (inactive) in test [14].

The record behind these values is PubChem BioAssay.
